Measured values taken from PubChem BioAssay AID1159580 (chemical genetic matrix, 2015).
“And” between values parts separate entries of the source, which are not always exact repeats. Identical values can stand only once. In all, about 5,500 compounds went through this assay and about 2,000 (36%) were called active. Roughly 18% stayed inconclusive and do not appear here. Rule as the data show it: active = normalized growth mostly below about 0.91 (no sharp cut-off); inconclusive = no clear call, values can overlap the other calls; inactive = mostly above about 0.92. The list shows a part of the results.

Experiment: chemical genetic growth profiling, strain panel (AID 1159580);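 also: tested at 20 µM; growth read once vehicle control cultures reached saturation at 30 °C; 1 = growth at the plate median or of vehicle wells; lower values mean less growth of the strain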
Details: S. cerevisiae deletion strains, growth OD

Measured: normalized growth

CCCN1C[C@H](CSC)C[C@@H]2c3cccc4[nH]cc(c34)C[C@H]21
inactive: locus YAL013W, strain DEP1, hits give low values 0.997 | locus YAL021C, strain ccr4, hits give low values 0.978 | locus YAL026C, strain drs2, hits give low values 1.02 | locus YAL030W, strain snc1, hits give low values 1.02 | locus YBL061C, strain skt5, hits give low values 1.01 | locus YBR009C, strain hhf1, hits give low values 1.02 | locus YBR021W, strain FUR4, hits give low values 0.965 | locus YBR023C, strain chs3, hits give low values 0.998 | locus YBR171W, strain sec66, hits give low values 1.02 | locus YBR229C, strain ROT2, hits give low values 1 | locus YBR231C, strain swc5, hits give low values 1.01 | locus YBR279W, strain paf1, hits give low values 0.996 | locus YCL011C, strain gbp2, hits give low values 1.02 | locus YCL016C, strain dcc1, hits give low values 1.01 | locus YCL029C, strain bik1, hits give low values 1.02 | locus YCL069W, strain vba3, hits give low values 1.01 | locus YCR088W, strain abp1, hits give low values 1.01 | locus YDL005C, strain med2, hits give low values 0.994 | locus YDL035C, strain GPR1, hits give low values 0.992 | locus YDL040C, strain nat1, hits give low values 0.996 | locus YDL074C, strain BRE1, hits give low values 0.975 | locus YDL101C, strain DUN1, hits give low values 0.992 | locus YDL134C, strain PPH21, hits give low values 1.01 | locus YDL185W, strain tfp1, hits give low values 1.02 | locus YDL192W, strain arf1, hits give low values 1.02 | locus YDR001C, strain nth1, hits give low values 1.01 | locus YDR069C, strain doa4, hits give low values 0.994 | locus YDR101C, strain arx1, hits give low values 1 | locus YDR137W, strain rgp1, hits give low values 1.1 | locus YDR150W, strain NUM1, hits give low values 0.989 | locus YDR159W, strain sac3, hits give low values 0.989 | locus YDR162C, strain NBP2, hits give low values 0.97 | locus YDR195W, strain ref2 1.03 | locus YDR297W, strain sur2, hits give low values 1.01 | locus YDR318W, strain mcm21, hits give low values 1.03 | locus YDR334W, strain swr1, hits give low values 1.02 | locus YDR335W, strain msn5, hits give low values 1.02 | locus YDR388W, hits give low values 1.02 | locus YDR392W, strain spt3, hits give low values 1.02 | locus YDR502C, strain sam2, hits give low values 1.01 | locus YEL003W, strain gim4, hits give low values 1.01 | locus YEL037C, strain rad23, hits give low values 1.01 | locus YEL061C, strain CIN8 (second series), hits give low values 1.02 | locus YEL061C, strain CIN8, hits give low values 0.999 | locus YER015W, strain faa2, hits give low values 1.01 | locus YER016W, strain bim1, hits give low values 1.02 | locus YER110C, hits give low values 1.02 | locus YER111C, strain swi4, hits give low values 1.01 | locus YER155C, strain BEM2 (second series), hits give low values 0.999 | locus YER155C, strain BEM2, hits give low values 1 | locus YER167W, strain BCK2, hits give low values 1 | locus YFR010W, strain ubp6, hits give low values 0.987 | locus YGL078C, strain dbp3, hits give low values 1.01 | locus YGL086W, strain mad1, hits give low values 1.02 | locus YGL167C, strain pmr1, hits give low values 1.02 | locus YGL173C, strain kem1, hits give low values 1 | locus YGL227W, strain vid30, hits give low values 1.01 | locus YGL240W, strain doc1, hits give low values 0.991 | locus YGL248W, strain PDE1, hits give low values 0.998 | locus YGL253W, strain hxk2, hits give low values 1.01 | locus YGR078C, strain PAC10, hits give low values 0.988 | locus YGR135W, strain pre9, hits give low values 0.985 | locus YGR229C, strain SMI1, hits give low values 0.984 | locus YGR252W, strain gcn5, hits give low values 1.06 | locus YHR013C, strain ard1, hits give low values 1 | locus YHR027C, strain rpn1, hits give low values 1.02 | locus YHR030C, strain SLT2, hits give low values 1.01 and 1.02 | locus YHR079C, strain IRE1 (second series), hits give low values 1.01 | locus YHR079C, strain IRE1, hits give low values 1.04 | locus YHR094C, strain hxt1, hits give low values 1.02 | locus YHR129C, strain ARP1, hits give low values 1 | locus YHR142W, strain chs7, hits give low values 1.02 | locus YHR200W, strain rpn10, hits give low values 1.01 | locus YIL066C, strain RNR3, hits give low values 1.01 | locus YIL073C, strain SPO22, hits give low values 1.08 | locus YIL125W, strain kgd1, hits give low values 1 | locus YIR030C, strain dcg1, hits give low values 1.01 | locus YJL092W, strain hpr5, hits give low values 1.01 | locus YJL095W, strain BCK1 (second series), hits give low values 1.01 | locus YJL095W, strain BCK1, hits give low values 0.975 and 1.04 | locus YJL115W, strain asf1, hits give low values 1.02 | locus YJL129C, strain trk1, hits give low values 1.03 | locus YJL134W, strain LCB3, hits give low values 0.993 | locus YJL154C, strain vps35, hits give low values 1.01 | locus YJL164C, strain tpk1, hits give low values 1.01 | locus YJL166W, strain qcr8, hits give low values 1.01 | locus YJL168C, strain set2, hits give low values 1.03 | locus YJL187C, strain SWE1 (second series), hits give low values 1 | locus YJR043C, strain POL32, hits give low values 1 | locus YJR066W, strain TOR1, hits give low values 0.985 | locus YJR075W, strain HOC1, hits give low values 0.98
